Only some compounds are listed: those with a hit (about 5.4% of all), similar ones and a draw of the others.
LASV entry inh – inhibitors of Lassa virus binding or cell entry. Potency, µM (doses to about 37.9 µM), inactives show at the top dose activity change, negative = inhibition, actives largely listed as inhibitors. 1.2% of 300,000 active. AID 540256. Lassa virus pseudotype entry inhibition, cell reporter; calls by dose curve; tested in HEK293 cells; note: nearly all actives have a fitted effect of over 50% in size
FMDV inh – antivirals against foot and mouth disease virus; FMDV antiviral cell-based qHTS; Potency, µM (series often up to 57.9 µM), for the others: at the top dose activity change, negative = inhibition, hits mostly inhibitors; 1.2% of 410,000 active; calls by dose curve; tested in HEK293T cells; note: read-out not given here; nearly all actives have a fitted effect of over 45% in size
Marburg entry inh – blocks Marburg virus binding to or entry into cells; AID 540276; Potency, µM (top dose mostly 37.8 µM), without a hit: at the highest dose activity change, negative = inhibition, most hits filed as inhibitors; 1.8% of 300,000 active; Marburg virus pseudotyped entry inhibition, cell reporter; calls by dose curve; tested in HEK293 cells
Sm TGR inh – inhibitors of Schistosoma mansoni thioredoxin glutathione reductase. Potency, µM (top dose mostly 114 µM), for inactives: top-dose activity change, negative = inhibition, usual class: inhibitors. AID 485364. Q962Y6. 3% of 360,000 active. purified TGR, DTNB reduction, TNB absorbance 405 nm; active = well fitted inhibition curve with a large enough effect; inconclusive = small, poorly fitted or top-dose-only effect; inactive = no such curve, though single readings can be large or run the other way; note: nearly all actives have a fitted effect of over 60% in size
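TGR 20 nM + NADPH 100 uM (dispensed conc.), cpd preinc 15 min RT; start with NADPH (500 uM addition) then DTNB (15 mM addition). Kinetic TNB absorbance, 405 nm filter. Four-parameter Hill fit across titration.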
Vaccinia mCherry – inhibitors of vaccinia virus infection (mCherry reporter signal) | Vaccinia virus mCherry reporter infection, fluorescence | Potency, µM (titrated, usually from 36.5 µM), for the others: at the top dose activity change, negative = inhibition, usual class: inhibitors | 0.63% of 310,000 active; calls by dose curve; tested in A549 cells; note: nearly all actives have a fitted effect of over 35% in size
Vaccinia Venus – vaccinia inhibition (Venus reporter). 0.46% of 330,000 active. Vaccinia virus Venus reporter expression, fluorescence. Potency, µM (top dose mostly 36.5 µM), inactives show top-dose activity change, negative = inhibition, most hits filed as inhibitors; calls by dose curve; tested in A549 cells; note: nearly all actives have a fitted effect of over 30% in size
The depositor's hits bear a star; i = inactive; ? = inconclusive; / = no result shown; ! = not confirmed by another sample; [ ] = dose if it differs, or a comment. % is set by controls: 0 for no effect and ±100 for the full control effect; potency is the fitted concentration of half-maximal effect.

SMILES	LASV entry inh	FMDV inh	Marburg entry inh	Sm TGR inh	Vaccinia mCherry	Vaccinia Venus
COc1nc(C)ccc1-c1noc(-c2cccs2)n1	-29%	13%	11µM*	13%	i[7.34 µM]	-8%[7.34 µM]
O=C(NC1CCCC1)c1cn(C2CCCN(Cc3ccc4c(c3)OCCO4)C2)nn1 (stereo unspecified)	/	7%	/	/	1%	2%
C/C=C(/C)C(=O)OC1CC(C)(C)C[C@H]2C3=CC[C@@H]4[C@@]5(C)CCC(O[C@@H]6O[C@@H](C(=O)O)[C@@H](O)C(O[C@@H]7OC[C@H](O)[C@@H](O)[C@@H]7O[C@@H]7OC(CO)C(O)[C@@H](O)[C@@H]7O)C6O[C@@H]6OC(CO)C(O)C(O)C6O)[C@@](C)(CO)[C@@H]5CC[C@]4(C)[C@]3(C)CC(O)[C@@]12CO (stereo partly specified)	/	-2%	/	/	?	13µM*
Cc1ccc(Nc2nc(C(N)=O)c(NC(=O)c3ccccc3Br)s2)cc1	-14%[46.1 µM]	5%	/	1%	-4%	-22%
COCC(C)NCc1cc2ccc(OC)cc2nc1N1CCN(c2ccc(F)cc2)CC1 (stereo unspecified)	/	-23%	/	/	?	?
O=C(Cc1ccccc1)Nc1c[nH]c(=O)[nH]c1=O	?	-4%	?	-2%	-14%	-6%
CCCCSc1nc(O)c(C2OC(=O)c3c2ccc(OC)c3OC)c(=O)n1-c1ccccc1 (stereo unspecified)	2%	-25%	-1%	8.9µM*	/	-2%
CN(C)C(=O)c1ccc(SC(=S)NCc2ccccc2)cc1	/	35µM*	/	/	-6%	-27%
CCN1C(=NCCCOC(C)C)N[C@@H](CCc2ccccc2)[C@H](C(=O)OC)[C@H]1C	/	/	3%[14.2 µM]	/	/	/
COc1ccc(C(=O)NCCN(C)C)c2nc3ccccc3cc12	?	-11%	1.3µM*	/	1µM*	6.3µM*
COc1ccc(S(=O)(=O)c2cnc(SCC(=O)Nc3cc(F)ccc3C)[nH]c2=O)cc1Cl	-7%[46.1 µM]	-12%	1%[46.1 µM]	5%	-6%	-4%
CC1CCN(C(=O)c2[nH]cnc2C(=O)Nc2nccs2)CC1	/	33%	/	28µM*	-10%	-7%
Cc1cc(=O)oc2cc(NC(=S)NCc3cccnc3)ccc12	/	94%	/	40µM*	/	/
Nc1[nH]c(C(=O)c2ccccc2)c(-c2ccccc2C(F)(F)F)c1C(=O)NCCc1cccs1	/	0%	/	/	-13%	2%
Nc1ncnc2c1ncn2C1C=C(CO)C(O)C1O (stereo unspecified)	0.25µM*	-1%	?	/	1.1µM*	?
COc1ccc(CCNC(=O)C(NS(=O)(=O)c2cccc3nsnc23)C(C)C)cc1OC (stereo unspecified)	/	10µM*	/	-19%	/	/
Cc1ccc2[nH]c(CN3CCC(CO)(CC4CCCCO4)CC3)c(C)c2c1 (stereo unspecified)	5µM*	-20%	?	-14%	?	7%
O=C(NCc1cccc(F)c1)c1ccc(NC(=O)c2nsc3ccccc23)cc1	20%[46.1 µM]	6%	/	3%	-9%	-9%
Cc1ccc(C)n1-c1ccc(C(=O)O)cc1	/	/	2%	18µM*	/	/
Cc1cc(CSc2ccccc2)ccc1NC(=O)c1ccc(CN2CCOCC2)cc1	?	13µM*	?	-7%	-24%	-28%
COc1ccc(NC(=O)c2c(NCc3ccc(C)o3)sc3c2CCC(C)C3)cc1 (stereo unspecified)	2%[46.1 µM]	38%	/	10µM*	-5%	-15%
Cc1nc2c(o1)CCc1ccccc1[C@H]2N1CCN(C)CC1	/	/	-15%	/	/	/
Cc1ccc(C(=O)NCc2ccc(N(C)C)cc2)cc1NC(=O)c1nsc2ccccc12	5µM*	1%	/	-17%	-14%	-16%
CCN1CCN(C(c2cccc(OC)c2OC)c2nnnn2Cc2ccco2)CC1 (stereo unspecified)	3%	-8%	0%[46.1 µM]	0%[57.1 µM]	-5%	-2%
Cc1nn(C(C)C(=O)NC2C(=O)N3C(C(=O)O)=C(CSc4nnnn4C)CSC23)cc1Cl (stereo unspecified)	1%	-16%	0%	2.2µM*	/	/
CCOC(=O)c1ccc(NCCOC)c([N+](=O)[O-])c1	?	6%	?	9%	i	-5%
COc1ccc2c(c1)NC(c1ccc(N(C)C)cc1)c1cccn1-2 (stereo unspecified)	-6%[46.1 µM]	-6%	?	50µM*	-31%	-12%
S=c1nc(-c2ccccc2Cl)[nH][nH]1	34%	5%	-4%	/	-3%	0%
N#Cc1nc(Cc2ccccc2)oc1N1CCC(Cc2ccccc2)CC1	7.1µM*	-5%	-18%	3%	/	-12%
N=c1sccn1CC(=O)Nc1ccc(S(N)(=O)=O)cc1	0%	-1%	-3%[46.1 µM]	45µM*	-26%	-24%

Screening results: PubChem BioAssay, National Center for Advancing Translational Sciences (NCATS)
